Data on 17 compounds can be found in ChEMBL document CHEMBL3988442, “University of Dundee, Small-Polar-MMV Screening Library” (2021).

The target of the assay is T1, Methionyl-tRNA synthetase, putative (Leishmania donovani (strain BPK282A1)) (UniProt E9BF75).
T1 sequence (whole entry): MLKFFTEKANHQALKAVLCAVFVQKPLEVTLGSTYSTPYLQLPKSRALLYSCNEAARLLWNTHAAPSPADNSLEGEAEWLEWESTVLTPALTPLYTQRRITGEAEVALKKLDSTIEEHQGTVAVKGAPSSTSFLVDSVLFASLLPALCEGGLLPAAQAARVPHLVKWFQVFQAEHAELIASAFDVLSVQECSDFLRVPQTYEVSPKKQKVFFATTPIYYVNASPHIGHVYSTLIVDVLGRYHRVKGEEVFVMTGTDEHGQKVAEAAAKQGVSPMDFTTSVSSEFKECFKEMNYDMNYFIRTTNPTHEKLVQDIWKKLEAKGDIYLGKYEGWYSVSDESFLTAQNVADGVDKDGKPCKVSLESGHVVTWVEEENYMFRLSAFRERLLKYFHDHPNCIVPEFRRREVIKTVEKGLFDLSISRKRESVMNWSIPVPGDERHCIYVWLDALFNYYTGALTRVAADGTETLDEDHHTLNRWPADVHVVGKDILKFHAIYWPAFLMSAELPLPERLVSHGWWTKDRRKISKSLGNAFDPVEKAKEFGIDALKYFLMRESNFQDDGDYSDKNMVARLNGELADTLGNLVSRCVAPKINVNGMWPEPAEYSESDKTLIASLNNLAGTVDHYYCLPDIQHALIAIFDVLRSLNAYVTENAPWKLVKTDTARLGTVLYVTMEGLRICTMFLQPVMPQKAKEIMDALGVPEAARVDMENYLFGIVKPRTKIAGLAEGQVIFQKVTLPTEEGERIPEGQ
In words: Leishmania donovani Methionine tRNA synthetase (LdMetRS):v7. Dose response assay. It is filed as functional. On the set-up: conc 80 nM, time 150 minutes.

Turning to `CN(c1cccc(F)c1)c1nc(NCCO)c2cnn(C)c2n1`, the PXC50 (MAX_EFFECT 8.142493639) was below 4, the PXC50 (MAX_EFFECT 9.649122807) is below 4 and the PXC50 (MAX_EFFECT 12.83018868) is below 4.

Consider `NCC1CCN(C2CCN(c3ccc(-c4ccco4)cc3)CC2)C1` (configuration not stated), for which the PXC50 reads like this: (BOTTOM 4.43866672, HILLSLOPE 0.884621075, MAX_EFFECT 64.49275362, TOP 100.0) 4.31; (BOTTOM 4.60090898, HILLSLOPE 1.046241477, MAX_EFFECT 65.98639456, TOP 92.93543159) 4.34; (BOTTOM 4.64806131, HILLSLOPE 0.783599422, MAX_EFFECT 54.46584939, TOP 100.0) 4.09.

With `NC1CCOc2c(Cl)cc(Cl)cc21` (configuration not stated), the PXC50 was below 2.7 (MAX_EFFECT 4.805491991), below 3 (MAX_EFFECT 6.273764259), below 2.7 (MAX_EFFECT 11.76470588) and below 3 (MAX_EFFECT 23.54211663).

As for `COC(=O)CNc1nc(Nc2ccc(F)c(F)c2)nc2c1cnn2C`, the PXC50 is 5.87 (BOTTOM 3.451309233, HILLSLOPE 1.311155922, MAX_EFFECT 92.63657957, TOP 92.51088835); 5.83 (BOTTOM -7.309973035, HILLSLOPE 0.885022203, MAX_EFFECT 95.56840077, TOP 99.22229829); 5.96 (BOTTOM -8.727655422, HILLSLOPE 0.982384922, MAX_EFFECT 94.42060086, TOP 95.2064332).

For the compound `Cc1cc(C)n(-c2nc(N3CCCC(O)C3)c3c4c(sc3n2)CCCC4)n1` (configuration not stated), the PXC50 (MAX_EFFECT 1.492537313) is below 4, the PXC50 (MAX_EFFECT 6.004140787) is below 4, the PXC50 (MAX_EFFECT 6.832298137) is below 4 and the PXC50 (MAX_EFFECT 7.036247335) is below 4.

The compound `Cc1ccc(CSc2nc(N)cc(NCC(=O)N3CCNCC3)n2)cc1` showed a PXC50 (BOTTOM -2.199449509, HILLSLOPE 1.075485519, MAX_EFFECT 68.11594203, TOP 100.0) of 4.29; a PXC50 (BOTTOM -2.347869122, HILLSLOPE 1.011463002, MAX_EFFECT 66.66666667, TOP 100.0) of 4.27; a PXC50 (BOTTOM -6.039839519, HILLSLOPE 1.064095709, MAX_EFFECT 59.36952715, TOP 57.65563111) of 4.81.

In the case of `COCCCNc1nc(Nc2ccc(F)c(F)c2)nc2c1cnn2C`, the PXC50 came out at 4.89 (BOTTOM 8.707474288, HILLSLOPE 1.018785888, MAX_EFFECT 82.18527316, TOP 91.55126405); 4.77 (BOTTOM 8.755992534, HILLSLOPE 0.77848464, MAX_EFFECT 80.25751073, TOP 100.0); 4.83 (BOTTOM -0.585436575, HILLSLOPE 0.774777818, MAX_EFFECT 86.07350097, TOP 105.947702).

Regarding `Cc1nc(-c2cc(Cl)c3c(c2)CC(CN)O3)c[nH]1` (configuration not stated), the PXC50 (MAX_EFFECT 32.65306122) is below 4, the PXC50 (MAX_EFFECT 37.68115942) is below 4 and the PXC50 (MAX_EFFECT 41.5061296) is below 4.

On to `CN(C)c1nc(N(C)C)c2cnn(C)c2n1`, for which the PXC50 was below 4 (MAX_EFFECT 10.25145068), below 4 (MAX_EFFECT 21.69421488) and below 4 (MAX_EFFECT 22.46696035).

Take `Cc1ccnc(C2CN(Cc3ccc(-c4ccccc4C(=O)O)o3)C2)n1`: the PXC50 turned out to be 4.12 (BOTTOM 9.249913927, HILLSLOPE 1.102722508, MAX_EFFECT 60.83188908, TOP 100.0); 4.36 (BOTTOM 9.895143899, HILLSLOPE 1.447637201, MAX_EFFECT 79.86111111, TOP 100.0); 4.2 (BOTTOM 14.75237733, HILLSLOPE 1.939721289, MAX_EFFECT 72.48322148, TOP 100.0).

With `Cn1ncc2c(Nc3ccc(F)c(F)c3)nc(Nc3ccc(F)c(F)c3)nc21`, the PXC50 is, setting by setting: (MAX_EFFECT 4.405286344) below 4; (MAX_EFFECT 13.01652893) below 4; (MAX_EFFECT 15.66731141) below 4.

In the case of `c1ccc(C2CCCN(c3cncc(-n4cccn4)n3)CC2)cc1` (configuration not stated), the PXC50 (BOTTOM 2.059841181, HILLSLOPE 1.067052754, MAX_EFFECT 60.46065259, TOP 100.0) came to 4.15; the PXC50 (BOTTOM 3.016481369, HILLSLOPE 1.023719455, MAX_EFFECT 53.04659498, TOP 100.0) is 4.01; the PXC50 (BOTTOM -1.1240017, HILLSLOPE 1.127395441, MAX_EFFECT 50.23923445, TOP 100.0) is 4.01; the PXC50 (MAX_EFFECT 41.25412541) is below 4; the PXC50 (MAX_EFFECT 41.30434783) is below 4.

Consider `Cn1ncc2c(NCCO)nc(Nc3cccc(C(F)(F)F)c3)nc21`, for which the PXC50 runs as follows: (MAX_EFFECT 33.39622642) below 4; (MAX_EFFECT 39.26940639) below 4; (MAX_EFFECT 40.60721063) below 4.

Regarding `CCC(C)NC(=O)c1ccc(-c2ccco2)[nH]c1=O` (configuration not stated), the PXC50 runs as follows: (MAX_EFFECT 4.72854641) below 4; (MAX_EFFECT 5.442176871) below 4; (MAX_EFFECT 7.971014493) below 4.

Take `CCc1cc(N[C@@H]2CC[C@@H](N)C2)n2nc(C)c(C)c2n1`: the PXC50 (BOTTOM 1.026617696, HILLSLOPE 1.297008069, MAX_EFFECT 52.85961872, TOP 100.0) was determined as 4.01; the PXC50 (BOTTOM 3.147594101, HILLSLOPE 1.2343555, MAX_EFFECT 68.05555556, TOP 100.0) was 4.22; the PXC50 (BOTTOM 4.251586265, HILLSLOPE 1.063316163, MAX_EFFECT 53.69127517, TOP 100.0) came out at 4.06.

For `O=C(CCNC(=O)c1ccccc1F)NCCNc1cccnc1`, the PXC50 was below 4 (MAX_EFFECT 3.623188406), below 4 (MAX_EFFECT 4.761904762) and below 4 (MAX_EFFECT 5.779334501).

For the compound `Cc1nn(C)c(C)c1CCn1cncc1-c1ccc2c(c1)CC(C)N2C` (configuration not stated), the PXC50 is, setting by setting: (BOTTOM 5.604710013, HILLSLOPE 1.073782549, MAX_EFFECT 50.43327556, TOP 78.0664514) 4.19; (MAX_EFFECT 34.22818792) below 4; (MAX_EFFECT 37.5) below 4; (MAX_EFFECT 42.63038549) below 4; (MAX_EFFECT 45.23364486) below 4.
